Assay [1] is described as follows: A CellTox Green Cytotoxicity Assay to monitor cytotoxicity in HEK293 cells - 32 hour (AID 1224881). Also: nearly all actives have a fitted effect of over 40% in size. A digest of the protocol: (§1)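 Tox21 screen in HEK293: membrane-impermeant cyanine dye fluoresces on binding dead-cell DNA; compound pinned 5 h post-seeding, plates held at 37 C, signal read repeatedly through 40 h.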
A short description of assay [2]: A CellTox Green Cytotoxicity Assay to monitor cytotoxicity in HepG2 cells - 0 hour (AID 1224882). Also: nearly all actives have a fitted effect of over 35% in size. A digest of the protocol: (§2)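 Measurements at 0, 8, 16, 24, 32 and 40 h of treatment captured CellTox Green fluorescence in HepG2 cells that had been co-plated with reagent and preincubated 5 h at 37 C/5% CO2.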
Assay [3] is described as follows: A CellTox Green Cytotoxicity Assay to monitor cytotoxicity in HepG2 cells - 32 hour (AID 1224883). Also: nearly all actives have a fitted effect of over 50% in size. A digest of the protocol:
as §2

A short description of assay [4]: A CellTox Green Cytotoxicity Assay to monitor cytotoxicity in HEK293 cells - 8 hour (AID 1224884). Also: nearly all actives have a fitted effect of over 35% in size. A digest of the protocol: as §1
Assay [5] can be described thus: qHTS RealTime-Glo MT Cell Viability Assay in HepG2 cells - 16 hour (AID 1224885). Also: nearly all actives have a fitted effect of over 50% in size. A digest of the protocol:
(§3)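 HepG2 cells (600/well) were dispensed with RealTime-Glo reagents, incubated 5 h at 37 °C, then treated with compounds in DMSO for up to 40 h. Nonlytic NanoLuc luminescence reflecting viable cells was read at each stated time point.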

The nature of assay [6]: qHTS RealTime-Glo MT Cell Viability Assay in HEK293 cells - 8 hour (AID 1224887). Also: top concentration of the series differs between compounds; nearly all actives have a fitted effect of over 50% in size. A digest of the protocol: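 HEK293 + NanoLuc + prosubstrate, 600 cells/well; 5 h, 37 C/5% CO2; compound 23 nL in DMSO by pintool; 37 C; luminescence read at 0, 8, 16, 24, 32 and 40 h time points.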
(qHTS replaces the single test concentration by a dilution series.)

Assay [7] can be described thus: A CellTox Green Cytotoxicity Assay to monitor cytotoxicity in HEK293 cells - 16 hour (AID 1224888). Also: nearly all actives have a fitted effect of over 35% in size. A digest of the protocol: as §1
Assay [8] can be described thus: qHTS RealTime-Glo MT Cell Viability Assay in HepG2 cells - 0 hour (AID 1224889). Also: nearly all actives have a fitted effect of over 50% in size. A digest of the protocol:
as §3

Assay [9] in a line: A CellTox Green Cytotoxicity Assay to monitor cytotoxicity in HepG2 cells - 8 hour (AID 1224890). Also: nearly all actives have a fitted effect of over 45% in size. A digest of the protocol:
as §2

Assay [10] in a line: qHTS assay to identify small molecule antagonists of the estrogen receptor alpha (ER-alpha) signaling pathway using the BG1 cell line in the presence of 0.1 nM 17-beta-estradiol - cell viability counter screen (AID 1259241). Also: nearly all actives have a fitted effect of over 40% in size. A digest of the protocol:
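Estradiol-stimulated (0.1 nM) VM7Luc4E2 cells exposed to compounds 22 hr; viability measured by fluorescence of cleaved CellTiter-Fluor substrate after 30 min.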

Assay [11] can be described thus: qHTS assay to identify small molecule antagonists of the androgen receptor (AR) signaling pathway using the MDA cell line in the presence of 0.5 nM R1881 - cell viability counter screen (AID 1259242). Also: nearly all actives have a fitted effect of over 45% in size. A digest of the protocol:
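Concentration-response screen of compounds for toxicity in MDA-kb2 reporter cells: 16 hr at 37C with 0.5 nM R1881, endpoint live-cell protease fluorescence measured in the reporter wells.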

Assay [12] is described as follows: qHTS assay to identify small molecule HDAC inhibitors (AID 1259364).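 Also: wild-type HCT-116 cells with endogenous class I/II HDAC activity; top concentration of the series differs between compounds; nearly all actives have a fitted effect of over 45% in size.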 A digest of the protocol: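 Screening used wild-type human colon HCT-116 cells incubated overnight, dosed with compounds for 2 hours, and assayed with a homogeneous luminogenic HDAC I/II reagent for 30 minutes at room temperature.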
A short description of assay [13]: qHTS assay to identify small molecule HDAC inhibitors - cell viability counter screen (AID 1259365). A digest of the protocol: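 After overnight seeding at 1,500 cells per well, wild-type HCT-116 cultures took up compounds in DMSO for 2hr at 37 C. Viable cell content came from luminescence with CellTiter-Glo.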
Assay [14] can be described thus: qHTS assay to identify small molecule agonists of the sonic hedgehog signaling (Shh) pathway - cell viability counter screen (AID 1259366). Also: nearly all actives have a fitted effect of over 50% in size. A digest of the protocol:
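Same-well cytotoxicity read. Gli1-Luc reporter 3T3 cells; compounds 24hr, 37C/5% CO2; CellTiter-Fluor fluorescence.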

Assay [15] in a line: qHTS assay to identify small molecule antagonists of the sonic hedgehog signaling (Shh) pathway - cell viability counter screen (AID 1259367). Also: nearly all actives have a fitted effect of over 55% in size. A digest of the protocol: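 Tox21 library chemicals were tested on a Gli1-Luc NIH/3T3 clone (2,000 cells/well) stimulated by conditioned medium; viability was quantified as fluorescence from CellTiter-Fluor reagent added at 23 hr.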
The nature of assay [16]: qHTS assay to identify small molecule agonists of the sonic hedgehog signaling (Shh) pathway (AID 1259368; calls by dose curve;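 also: NIH/3T3-derived 3T3Gli1-Luc cells carrying a stable Gli1-driven firefly luciferase reporter; series mostly up to about 92 µM; nearly all actives have a fitted effect of over 15% in size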). A digest of the protocol:
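Hedgehog pathway agonism scored by increased firefly luciferase luminescence in 3T3Gli1-Luc cells treated 24 hr at 37 C; detection used a 30 min room-temperature reagent incubation.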

Assay [17] has as its target Estrogen receptor (Homo sapiens) (UniProt P03372). Description: qHTS assay to identify small molecule antagonists of the estrogen receptor alpha (ER-alpha) signaling pathway using the BG1 cell line in the presence of 0.1 nM 17-beta-estradiol (AID 1259244). Also: nearly all actives have a fitted effect of over 50% in size. A digest of the protocol:
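Compounds were tested against 0.1 nM (final) 17beta-estradiol in VM7Luc4E2 cells, which express full-length ER-alpha and an ERE-luciferase reporter; luminescence was recorded following 22 h exposure.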

A short description of assay [18]: qHTS assay to identify small molecule phospholipidosis (PLD) inducers (AID 1259344; active = well fitted curve in the direction sought with a large enough effect; an effect the other way counts as inactive or inconclusive). A digest of the protocol: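 Image-based: LipidTOX Red pit count/intensity per well and per cell; HepG2, 24 h compound at 37 C, PFA fixation, Hoechst counterstain.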
Assay [19] concerns the target Androgen receptor (Homo sapiens) (UniProt P10275). The assay can be described thus: qHTS assay to identify small molecule antagonists of the androgen receptor (AR) signaling pathway using the MDA cell line in the presence of 0.5 nM R1881 (AID 1259243). A digest of the protocol:
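With R1881 held at 0.5 nM (final), compound effects on MMTV-luciferase expression in MDA-kb2 cells were scored by luminescence after a 16 hr, 37C incubation.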

Assay [20] in a line: qHTS RealTime-Glo MT Cell Viability Assay in HEK293 cells - 24 hour (AID 1224886). A digest of the protocol: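 HEK293 cells seeded with NanoLuc/prosubstrate reagent, rested 5 h at 37 C, then dosed and kept at 37 C up to 40 h. Nonlytic real-time luminescence from viable cells read at 0, 8, 16, 24, 32 and 40 h.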

The record followed here is PubChem BioAssay (Tox21).

Values without a mark were called inactive. Inconclusive results are not listed. Activity calls are given as the source filed them. Unless noted, calls follow the shape of the dose curve; as a rule, active = well fitted curve in the direction sought with a large enough effect in the repeat runs; inconclusive = weak or mixed curves; inactive = no such curve, though single readings can be large; an effect the other way counts as inactive or inconclusive.

Chain of Estrogen receptor (Homo sapiens) (P03372 whole entry, looked up): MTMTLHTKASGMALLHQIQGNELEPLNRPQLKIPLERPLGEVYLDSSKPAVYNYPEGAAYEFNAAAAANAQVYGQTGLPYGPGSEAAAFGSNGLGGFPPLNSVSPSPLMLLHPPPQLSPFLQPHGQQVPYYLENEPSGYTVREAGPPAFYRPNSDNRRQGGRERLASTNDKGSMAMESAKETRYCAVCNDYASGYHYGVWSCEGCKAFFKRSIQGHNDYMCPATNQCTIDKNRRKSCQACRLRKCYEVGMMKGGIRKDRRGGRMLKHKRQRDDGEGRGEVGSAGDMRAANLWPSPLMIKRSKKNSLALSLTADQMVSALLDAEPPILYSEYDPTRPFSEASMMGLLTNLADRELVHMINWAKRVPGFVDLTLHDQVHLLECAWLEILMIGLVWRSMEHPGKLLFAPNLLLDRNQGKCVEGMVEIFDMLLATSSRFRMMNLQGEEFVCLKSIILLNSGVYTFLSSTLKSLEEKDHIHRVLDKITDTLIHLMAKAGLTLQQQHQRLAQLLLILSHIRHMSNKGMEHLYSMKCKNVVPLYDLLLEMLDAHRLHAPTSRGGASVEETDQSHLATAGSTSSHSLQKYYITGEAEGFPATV
Chain of Androgen receptor (Homo sapiens) (P10275 whole entry, looked up): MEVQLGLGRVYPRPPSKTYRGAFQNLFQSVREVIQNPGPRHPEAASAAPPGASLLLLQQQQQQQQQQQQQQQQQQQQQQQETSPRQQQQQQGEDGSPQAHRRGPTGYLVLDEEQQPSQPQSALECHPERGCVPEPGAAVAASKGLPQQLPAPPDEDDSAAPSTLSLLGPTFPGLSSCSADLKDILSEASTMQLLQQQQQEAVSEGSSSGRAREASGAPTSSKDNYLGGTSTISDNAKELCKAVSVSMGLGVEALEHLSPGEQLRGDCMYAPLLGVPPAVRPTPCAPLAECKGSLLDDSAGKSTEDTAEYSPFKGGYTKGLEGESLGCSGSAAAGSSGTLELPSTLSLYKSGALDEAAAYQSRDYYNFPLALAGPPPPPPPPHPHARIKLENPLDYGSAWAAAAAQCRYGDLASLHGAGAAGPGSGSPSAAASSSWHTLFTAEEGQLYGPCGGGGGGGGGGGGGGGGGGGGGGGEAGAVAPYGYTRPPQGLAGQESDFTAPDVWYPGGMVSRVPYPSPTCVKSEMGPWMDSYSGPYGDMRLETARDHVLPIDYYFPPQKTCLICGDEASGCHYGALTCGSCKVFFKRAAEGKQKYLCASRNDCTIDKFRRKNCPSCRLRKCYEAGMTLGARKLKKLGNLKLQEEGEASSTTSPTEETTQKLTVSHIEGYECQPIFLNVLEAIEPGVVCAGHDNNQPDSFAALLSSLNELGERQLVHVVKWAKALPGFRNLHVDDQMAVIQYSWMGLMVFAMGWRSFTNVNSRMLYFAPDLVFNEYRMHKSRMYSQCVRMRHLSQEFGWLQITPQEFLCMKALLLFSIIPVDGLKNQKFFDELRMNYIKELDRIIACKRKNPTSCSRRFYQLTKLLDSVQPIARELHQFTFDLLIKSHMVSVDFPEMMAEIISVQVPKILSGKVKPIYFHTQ

Take `CCCCCCCCN1CCCC1=O`: the compound was called inactive in [1], in [4], in assay [5], in assay [7], in assay [9] and in assay [10]. The outcome in assay [11], in assay [13] and in [16] was inactive. In addition, the Potency entry in assay [2], in [3], in assay [6], in assay [8], in assay [12] and in assay [14] was “inactive” throughout. Besides, the Potency entry in assay [15] was “inactive”.

Take `CC(C)(N)C#N`: the compound was classed as inactive in [1], in assay [4], in [5], in assay [7], in assay [9] and in assay [11]. Moreover, the outcome in assay [17], in assay [13] and in assay [16] was inactive. Also, the Potency entry in [2], in assay [3], in assay [6], in assay [12] and in assay [14] was “inactive” in each case.

As for `Nc1ccn([C@@H]2O[C@H](CO)[C@@H](O)C2O)c(=O)n1` (some centres undefined), the call in assay [1], in [4], in assay [5], in assay [7], in [9] and in assay [11] was inactive. Also, the call in assay [18] and in assay [16] was inactive. The Potency entry in assay [2], in assay [3], in assay [6], in [8], in [12] and in assay [14] was “inactive” in each case. Also, the Potency entry in [15] is “inactive”.

In the case of `NC(=O)Cc1cccc2ccccc12`, the call in assay [1], in assay [4], in assay [5], in [7], in assay [9] and in [11] was inactive. The compound was called inactive in [13] and in assay [16]. Also, the Potency result in assay [2], in [3], in [6], in assay [8], in assay [12] and in [14] was “inactive” throughout. Further, the Potency entry in assay [15] was “inactive”.

Regarding `CNC(=O)Nc1ccc(Cl)c(Cl)c1`, the compound was classed as inactive in [1], in [4], in assay [5], in assay [7], in assay [11] and in [13]. The result in assay [16] was inactive. Further, the Potency entry in assay [2], in assay [3], in assay [6], in assay [8] and in assay [14] was “inactive” in each case. Besides, in assay [19], the Potency is 30.6 µM (active).

Take `C[N+](C)(C)CCCCCCCCCC[N+](C)(C)C`: the call in assay [1], in assay [4], in assay [5], in [7], in assay [9] and in assay [11] was inactive. Also, the outcome in assay [17], in assay [13] and in assay [16] was inactive. The Potency entry in [2], in assay [3], in assay [6], in [12], in assay [14] and in assay [15] was “inactive” in each case.

Consider `[Ca+2]`, for which the result in [1], in [4], in [5], in assay [7], in [9] and in [10] was inactive. Besides, the result in [11] and in [16] was inactive. In addition, the Potency entry in assay [2], in [3], in [20], in assay [6], in assay [12] and in assay [14] was “inactive” in each case. Besides, the Potency entry in [15] is “inactive”.

Turning to `CC1=CCC(O)(C(C)C)CC1` (centres undefined), the compound was classed as inactive in [1], in [4], in assay [5], in [7], in assay [9] and in assay [10]. Moreover, the result in assay [11], in assay [17], in assay [13] and in [16] was inactive. The Potency entry in [2], in [3], in assay [6], in assay [12], in [14] and in assay [15] was “inactive” throughout.
